Reference: PubChem BioAssay (NCATS)
Records with an inconclusive call do not appear. Starred links: 1 amine or outer side, 2 acyl side, 3 side chain; linkers in the order of their positions; H or OH if unused. Positions of bridges follow the written chain, without caps; N, C: chain ends. Non-standard residues stand in square brackets, D forms with d. Residues, ends and D or L forms follow the SMILES beside them. Chains are numbered I, II in the order given. Actinocin(9to1) = Cc1c2oc3c(C)ccc(C(=O)[*:1])c3nc-2c(C(=O)[*:2])c(N)c1=O; NMeV = CN[CH](C(=O)O)C(C)C; Sar = CNCC(=O)O

Assay: qHTS for identification of novel therapeutic agents for treatment of microphthalmiaassociated transcription factor (MiT) renal cell carcinoma (RCC) (AID 1963991)
Conditions: TFE3-RCC UOK109 viability, CellTiter-Glo, 48 h; measured here: UOK109 Z-AUC; stronger effect = lower value
How it was run: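 Curves over 11 concentrations were fitted to CellTiter-Glo luminescence, scaled between empty wells (0%) and DMSO (100%) viability. Cells were UOK109, UOK124 and UOK145 TFE3-fusion RCC lines at 500/well, exposed 48 hours at 37 C.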

Which z-score does the source give for `Cc1cc(O)c2c(c1)C(=O)c1cccc(O)c1C2=O` here?
The z-score was -0.138.

For `Cn1cc(-c2ccc3ncc(Cc4ccc5ncccc5c4)n3n2)cn1`, which z-score is on record?
Its z-score is -0.236.

With `CC(C(C)N1CC(=O)NC(=O)C1)N1CC(=O)NC(=O)C1` (centres undefined) as the compound, how does the z-score read?
Its z-score is -0.243.

With `CC(C)N(CC[C@H](c1ccccc1)c1cc(CO)ccc1O)C(C)C` as the compound, how does the z-score read?
The z-score was 0.828.

With `C=C1CCC2[C@](C)(CO)C(O)CC[C@]2(C)C1CC=C1C(=O)OCC1O` (some centres undefined) as the compound, how does the z-score read?
The z-score was 0.432.

With `Nc1nc(=O)n([C@H]2CSC(CO)O2)cc1F` (some centres undefined) as the compound, how does the z-score read?
Its z-score is 0.159.

Which z-score does the source give for `CC(=O)OCC(=O)[C@@]1(O)CC[C@H]2[C@@H]3CCC4=CC(=O)CC[C@]4(C)[C@@H]3C(=O)C[C@@]21C` here?
Its z-score is -0.147.

With `CCCCCCCCCCCCCCCC(=O)OC[C@@H](NC(=O)C(Cl)Cl)[C@H](O)c1ccc([N+](=O)[O-])cc1` as the compound, how does the z-score read?
The z-score was 1.8.

For `Cc1onc(-c2ccccc2)c1C(=O)N[C@@H]1C(=O)N2[C@@H](C(=O)O)C(C)(C)S[C@@H]12`, which z-score is on record?
Its z-score is 2.05.

Which z-score does the source give for `CC(=O)NC(CS)C(=O)O` (centres undefined) here?
The z-score was 0.609.

For `OC[C@H]1OC(O)C[C@@H](O)[C@H]1O` (some centres undefined), which z-score is on record?
The z-score was 1.34.

Which z-score does the source give for `C[N+]1(C)[C@@H]2C[C@@H](OC(=O)C(O)(c3cccs3)c3cccs3)C[C@H]1[C@@H]1O[C@@H]12` here?
Its z-score is 0.526.

With `COC(=O)[C@@H]1CC2=CC(=O)CC[C@]2(C)[C@@]23O[C@@H]2C[C@@]2(C)[C@H](CC[C@@]24CCC(=O)O4)[C@@H]13` as the compound, how does the z-score read?
The z-score was 0.222.

With `C#C[C@]1(O)CC[C@@H]2[C@@H]3CCC4=CC(=O)CC[C@@H]4[C@H]3CC[C@@]21CC` as the compound, how does the z-score read?
Its z-score is 0.12.

Which z-score does the source give for `CCCNS(=O)(=O)Nc1ncnc(OCCOc2ncc(Br)cn2)c1-c1ccc(Br)cc1` here?
The z-score was 1.06.

Which z-score does the source give for `CC(=O)N[C@@H]1[C@H](O[C@@H]2c3ccc(c(Cl)c3)Oc3cc4cc(c3O[C@H]3O[C@H](CO)[C@@H](O)[C@H](O)[C@H]3NC(=O)CCCCCCCC(C)C)Oc3ccc(cc3Cl)C[C@H]3NC(=O)[C@H](N)c5ccc(O)c(c5)Oc5cc(O)cc(c5)[C@H](NC3=O)C(=O)N[C@H]4C(=O)N[C@H]3C(=O)N[C@@H]2C(=O)N[C@@H](C(=O)O)c2cc(O)cc(O[C@H]4O[C@H](CO)[C@@H](O)[C@H](O)[C@H]4O)c2-c2cc3ccc2O)O[C@H](CO)[C@@H](O)[C@@H]1O` here?
The z-score was 0.106.

Which z-score does the source give for `Cc1c2oc3c(C)ccc(C(=O)NC4C(=O)NC(C(C)C)C(=O)N5CCCC5C(=O)N(C)CC(=O)N(C)C(C(C)C)C(=O)OC4C)c3nc-2c(C(=O)NC2C(=O)NC(C(C)C)C(=O)N3CCCC3C(=O)N(C)CC(=O)N(C)C(C(C)C)C(=O)OC2C)c(N)c1=O` (centres undefined) (I: TVP[Sar][NMeV] / II: TVP[Sar][NMeV]; ester I:1-I:C, II:1-II:C; linker I:N-II:N via Actinocin(9to1); configuration not given here) here?
Its z-score is -4.2.

Which z-score does the source give for `CCCCC(=O)O[C@]1(C(=O)CO)[C@@H](C)C[C@H]2[C@@H]3CCC4=CC(=O)C=C[C@]4(C)[C@@]3(F)[C@@H](O)C[C@@]21C` here?
The z-score was -0.136.

Which z-score does the source give for `Cc1noc(-c2ccc(CSCCC(=O)O)cc2)c1NC(=O)OC(C)c1ccccc1Cl` (centres undefined) here?
The z-score was -0.684.

With `CCN1CCN(C(=O)N[C@H](C(=O)N[C@@H]2C(=O)N3C(C(=O)O)=C(CSc4nnnn4C)CS[C@@H]23)c2ccc(O)cc2)C(=O)C1=O` as the compound, how does the z-score read?
The z-score was 3.06.

For `COc1cc(OC)c(NC(=O)Nc2cc(C)on2)cc1Cl`, which z-score is on record?
Its z-score is 0.422.

Which z-score does the source give for `NC(=O)c1cccc(-c2cccc(OC(=O)NC3CCCCC3)c2)c1` here?
Its z-score is 0.801.

For `Nc1cccc2c1C(=O)N(C1CCC(=O)NC1=O)C2=O` (centres undefined), which z-score is on record?
Its z-score is 0.502.

With `C=C(C)[C@@H]1CC[C@]2(C)CC[C@]3(C)[C@H](CC[C@@H]4[C@@]5(C)CC[C@H](O)C(C)(C)[C@H]5CC[C@]43C)[C@@H]12` as the compound, how does the z-score read?
The z-score was 1.03.

Which z-score does the source give for `C[C@H]1COc2c(N3CCN(C)CC3)c(F)cc3c(=O)c(C(=O)O)cn1c23` here?
The z-score was 1.28.

For `CC(=O)O[C@H]1C[C@@H]2CC[C@H]3[C@H]4C[C@H]([N+]5(C)CCCCC5)[C@@H](OC(C)=O)[C@@]4(C)CC[C@@H]3[C@@]2(C)C[C@H]1[N+]1(C)CCCCC1`, which z-score is on record?
Its z-score is 0.763.

With `CN1[C@H]2CC(OC(=O)[C@@H](CO)c3ccccc3)C[C@H]1[C@H]1O[C@H]12` (some centres undefined) as the compound, how does the z-score read?
Its z-score is 0.573.

Which z-score does the source give for `C[C@]12C=CC(=O)N[C@@H]1CC[C@H]1[C@H]3CC[C@@H](C(=O)Nc4cc(C(F)(F)F)ccc4C(F)(F)F)[C@@]3(C)CC[C@@H]12` here?
Its z-score is 0.94.

With `O=C1NC(O)CCN1[C@@H]1O[C@H](CO)[C@H](O)[C@H]1O` (some centres undefined) as the compound, how does the z-score read?
Its z-score is 0.896.

For `C[C@H](CCC(=O)O)[C@H]1CC[C@H]2[C@@H]3[C@H](O)C[C@@H]4C[C@H](O)CC[C@]4(C)[C@@H]3CC[C@]12C`, which z-score is on record?
The z-score was 0.305.

With `NC(=O)c1ncn([C@@H]2O[C@H](CO)[C@@H](O)[C@@H]2O)c1O` as the compound, how does the z-score read?
Its z-score is 0.702.

With `O=C(CN1C(=O)C2(CCCC2)NC[C@H]1c1cc(F)cc(F)c1)Nc1ccc2c(c1)C[C@@]1(C2)C(=O)Nc2ncccc21` as the compound, how does the z-score read?
The z-score was 1.1.

For `C[C@H](CCC(=O)O)[C@H]1CCC2C3C[C@H](O)[C@@H]4C[C@H](O)CC[C@]4(C)C3CC[C@@]21C` (some centres undefined), which z-score is on record?
The z-score was 0.156.

Which z-score does the source give for `C[C@H](O)[C@@H]1C(=O)N2C(C(=O)O)=C(S[C@@H]3CN[C@H](CNS(N)(=O)=O)C3)[C@@H](C)[C@@H]12` here?
The z-score was -0.714.

For `OCCN1C[C@H](O)[C@@H](O)[C@H](O)[C@@H]1CO`, which z-score is on record?
The z-score was 0.705.

With `COc1cc(C)c(C=CC(C)=CC=CC(C)=CC(=O)O)c(C)c1C` as the compound, how does the z-score read?
Its z-score is 0.993.

With `CCC[C@H]1C[C@H](C(=O)N[C@@H]([C@@H]2O[C@@H](SC)[C@@H](O)[C@@H](O)[C@@H]2O)[C@H](C)Cl)N(C)C1` as the compound, how does the z-score read?
Its z-score is 0.606.

For `Cc1ccc(O)c(C(CCN(C(C)C)C(C)C)c2ccccc2)c1` (centres undefined), which z-score is on record?
The z-score was 0.603.

With `C[C@@]12C[C@@]3(O)O[C@@H](O1)[C@]1(COC(=O)c4ccccc4)[C@@H]3C[C@@]12O[C@@H]1O[C@H](CO)[C@@H](O)[C@H](O)[C@@H]1O` as the compound, how does the z-score read?
The z-score was -0.0471.
